We go through 48 compounds from PubChem BioAssay AID623870 (Broad Institute, 2012).

The campaign covered roughly 390,000 compounds. About 2,600 (0.67%) were called active.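 Rule for the calls: active = mean inhibition of replicates at least 50% and at least half of replicates each reaching 50%; inconclusive = half or more replicates reach 50% but mean below 50%; inactive = the rest.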 Many of the other results were omitted from the sample, so actives are more common in it than they were.

In general, inhibition refers to the drop in the measured response relative to a control, in per cent.

For this test, the target named is Transforming acidic coiled-coil-containing protein 3 (Homo sapiens) (UniProt Q9Y6A5). The test is described as follows: disruptors of ARNT/TACC3 protein interaction, primary screen, biochemical, AlphaScreen, single concentration (AID 623870).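 Note: 0% = complete ARNT plus TACC3 wells and 100% = ARNT alone without TACC3.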 To be noted: AlphaScreen His-ARNT PAS-B/GST-TACC3 binding, luminescence; at 9.99 µM; active compounds read high; TACC3 fragment carries E629A point mutation. A general note: In Alpha technology, singlet oxygen from a donor bead excites a nearby acceptor bead.
With `CN(C)C(=O)C[C@@H]1CC[C@H]2[C@@H](COC[C@H](O)CN2C(=O)c2ccncc2)O1`, the inhibition was -9.54% (inactive).

Regarding `COc1ccc(NC(=O)N(C)C[C@@H]2Oc3ccc(NS(C)(=O)=O)cc3C(=O)N([C@@H](C)CO)C[C@@H]2C)cc1`, the inhibition was -7.68% (inactive).

`Cc1ccccc1OCCC(=O)Nc1c(C)n(C)n(-c2ccccc2)c1=O`: the inhibition is 5.66% (inactive).

In the case of `CC(=O)Nc1cccc(C(=O)OCC(=O)Nc2nnc(-c3ccccc3)o2)c1`, the inhibition is 55.1% (active).

On to `OCCn1c(-c2ccccc2)csc1=Nc1ccccc1`, for which the inhibition is 51% (active).

As for `Cc1ccccc1S(=O)(=O)N1C[C@H](O)COC[C@H]2O[C@H](CC(=O)N3CCCCC3)CC[C@@H]21`, the inhibition is 1.95% (inactive).

As for `Cc1ccsc1/C=N/n1c(=S)[nH]nc(C)c1=O`, the inhibition was 65.9% (active).

Consider `CN1c2ccc(-c3cccc(C#N)c3)cc2[C@H]2[C@H](CCN2S(=O)(=O)c2cccc(F)c2)[C@@H]1CO`, for which the inhibition is -10.1% (inactive).

Turning to `C[C@@H]1CN([C@H](C)CO)C(=O)Cc2cc(NC(=O)CCC(F)(F)F)ccc2O[C@@H]1CN(C)CC1CCCCC1`, the inhibition is 2.83% (inactive).

For the compound `Cc1cccc(S(=O)(=O)N[C@H]2CC[C@@H](CCNS(=O)(=O)c3ccccc3F)O[C@H]2CO)c1`, the inhibition is 1.77% (inactive).

For the compound `C[C@@H]1CN([C@@H](C)CO)C(=O)c2cccc(NC(=O)Nc3ccc(C(F)(F)F)cc3)c2O[C@@H]1CN(C)S(=O)(=O)c1cccs1`, the inhibition is -2.19% (inactive).

As for `C[C@H]1CN([C@@H](C)CO)C(=O)c2cc(C#Cc3ccccc3F)cnc2O[C@H]1CN(C)C`, the inhibition was -2.77% (inactive).

For the compound `CC(C)CC#Cc1cnc2c(c1)C(=O)N([C@@H](C)CO)C[C@H](C)[C@@H](CN(C)C(=O)c1ccc(F)cc1)O2`, the inhibition is 7.13% (inactive).

As for `CCc1nnc(NS(=O)(=O)c2ccc(N=Cc3c(C)[nH]n(-c4ccc(C)cc4)c3=O)cc2)s1`, the inhibition is 45.6% (active).

Take `O=C1O[C@@H](c2ccccc2)[C@@H](c2ccccc2)N2[C@@H](c3ccccc3OCCO)[C@]3(C(=O)Nc4ccccc43)[C@@H](C(=O)N3CCCCCCC3)[C@H]12`: the inhibition was 29.4% (inactive).

In the case of `Cc1ncc(CO)c(/C=N/NC(=O)c2cccc(S(=O)(=O)N3CCCC3)c2)c1O`, the inhibition was 75.9% (active).

Take `COc1cc(C2C(C#N)=C(N)Oc3n[nH]c(-c4ccccn4)c32)cc(OC)c1OC` (configuration not stated): the inhibition was 71.4% (active).

With `C=CCNC(=S)N/N=C/c1ccc(C)s1`, the inhibition is 3.54% (inactive).

For the compound `C[C@H](CO)N1C[C@H](C)[C@@H](CN(C)C(=O)C2CCC2)Oc2cc(C3=CCCCC3)ccc2S1(=O)=O`, the inhibition is 7.82% (inactive).

Turning to `C[C@H](CO)N1C[C@H](C)[C@@H](CN(C)Cc2ccc(Cl)c(Cl)c2)Oc2c(NC(=O)Nc3ccccc3)cccc2C1=O`, the inhibition is 6.91% (inactive).

Consider `C[C@H](CO)N1C[C@H](C)[C@H](CN(C)C(=O)Nc2cccc3ccccc23)Oc2ccc(NS(C)(=O)=O)cc2C1=O`, for which the inhibition was -5.79% (inactive).

Regarding `COc1cccc(N(CC(=O)N2CCc3ccccc3C2)S(C)(=O)=O)c1`, the inhibition was 1.07% (inactive).

With `COc1ccc(NC(=O)N2C[C@H](O)COC[C@H]3O[C@@H](CC(=O)N4CCN(C)CC4)CC[C@@H]32)cc1`, the inhibition is 0.747% (inactive).

Take `C/C=C/c1cnc2c(c1)C(=O)N([C@@H](C)CO)C[C@@H](C)[C@H](CN(C)Cc1ccccc1)O2`: the inhibition was -2.09% (inactive).

With `CO[C@@H]1CN(C)C(=O)c2cc(NC(=O)Nc3cc(F)ccc3F)ccc2OC[C@@H](C)N(C)C[C@H]1C`, the inhibition is 11.6% (inactive).

Take `O=C(CN1C(=O)C2C3C=CC(C3)C2C1=O)Nc1nc(-c2ccccn2)cs1` (configuration not stated): the inhibition was 73.4% (active).

Turning to `CN(C)C(=O)[C@@H]1[C@@H](CO)[C@@H]2Cn3c(cccc3=O)[C@H]1N2CC1CCCCC1`, the inhibition is 10.9% (inactive).

On to `Cc1c(CC(=O)NCCCCCC(=O)O)c(=O)oc2cc3occ(-c4ccccc4)c3cc12`, for which the inhibition is 54.3% (active).

With `C[C@@H]1CN([C@@H](C)CO)C(=O)c2cc(C3=CCCC3)cnc2O[C@@H]1CN(C)C(=O)Cc1ccncc1`, the inhibition was 3.47% (inactive).

For the compound `Cc1cccc(NC(=O)C(C)N2C(=O)C3C4CC(C(Br)C4Br)C3C2=O)c1` (configuration not stated), the inhibition was 5.02% (inactive).

As to `CCC(=O)Nc1ccc2c(c1)C(=O)N(C)[C@@H]1CC[C@@H](CC(=O)NCCN3CCCCC3)O[C@@H]1CO2`, the inhibition was -4.58% (inactive).

`CCCNC(=O)Nc1ccc2c(c1)OC[C@@H](C)N(C(=O)c1ccccc1F)C[C@H](C)[C@@H](OC)CN(C)C2=O`: the inhibition was -9.6% (inactive).

`CCCNC(=O)C[C@@H]1CC[C@H]2[C@H](COc3ccc(NC(=O)CCC)cc3C(=O)N2C)O1`: the inhibition was -12.3% (inactive).

On to `Cc1ccc(S(=O)(=O)N(C)C[C@H]2Oc3c(NC(=O)C4CC4)cccc3C(=O)N([C@@H](C)CO)C[C@@H]2C)cc1`, for which the inhibition was -6.68% (inactive).

On to `N#CC1=C(N)Oc2c(ccc3cccnc23)C1c1ccncc1` (configuration not stated), for which the inhibition is 71.2% (active).

Turning to `CCC(=O)N(C)C[C@H]1Oc2ncc(C#CC(C)C)cc2C(=O)N([C@@H](C)CO)C[C@H]1C`, the inhibition was -8.34% (inactive).

As to `C[C@@H]1CCCCO[C@@H](CN(C)S(=O)(=O)c2cn(C)cn2)[C@H](C)CN([C@H](C)CO)C(=O)c2cc(NC(=O)NC3CCCCC3)ccc2O1`, the inhibition was -15% (inactive).

Turning to `CN1C[C@H]2[C@@H](c3ccccc31)[C@@H](CO)N2Cc1ccccc1`, the inhibition was 2.13% (inactive).

Regarding `O=c1cc(CCl)nc2scc(-c3ccccc3)n12`, the inhibition was -9.12% (inactive).

`O=C(C[C@H]1CC[C@H]2[C@@H](COC[C@H](O)CN2Cc2ccncc2)O1)NCC1CC1`: the inhibition is 14.4% (inactive).

`CNC[C@H]1Oc2cc(C#Cc3ccccc3)ccc2S(=O)(=O)N([C@@H](C)CO)C[C@@H]1C`: the inhibition is 21.9% (inactive).

Take `CO[C@H]1CN(C)C(=O)c2ccc(NC(C)=O)cc2OC[C@@H](C)N(C(=O)c2ccncc2)C[C@@H]1C`: the inhibition is 34.9% (inactive).

As to `O=c1nc(N/N=C/c2ccco2)cn[nH]1`, the inhibition was 5.23% (inactive).

For the compound `CCCN1[C@H](C(=O)N[C@H](C)c2ccccc2)[C@@H](CO)[C@@H]2Cn3c(ccc(-c4cccc(F)c4)c3=O)[C@@H]21`, the inhibition is 2.44% (inactive).

In the case of `Oc1c(C(c2ccccn2)N2CCOCC2)ccc2cccnc12` (configuration not stated), the inhibition is 70.2% (active).

With `O=C(C[C@@H]1C[C@@H]2c3cc(NS(=O)(=O)c4ccc(F)cc4)ccc3O[C@@H]2[C@H](CO)O1)NCc1ccccc1F`, the inhibition is -1.77% (inactive).

With `O=c1nc2s/c(=C\c3ccco3)c(=O)n2nc1Cc1ccccc1`, the inhibition was 67.7% (active).

`C/C=C/c1ccc2c(c1)O[C@@H](CN(C)C(=O)Cc1ccccn1)[C@@H](C)CN([C@H](C)CO)S2(=O)=O`: the inhibition was -2.68% (inactive).
